Data on eight molecules can be found in PubChem BioAssay (Tox21).

Assay [1] is described as follows: Nuclear factor erythroid 2-related factor 2/antioxidant responsive element (Nrf2/ARE) small molecule agonists: qHTS cell viability counter screen in human keratinocytes (AID 1919968; active means well fitted curve in the direction sought with a large enough effect in the repeat runs; an effect the other way counts as inactive or inconclusive; further: nearly all actives have a fitted effect of over 55% in size; further: potency means the concentration at half of the fitted maximal effect). Summed up: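 KeratinoSens cells (HaCaT keratinocytes stably carrying an ARE-luciferase reporter) were seeded at 1,500 cells/well and rested 5 h at 37 C/5% CO2. They were then exposed to compounds in DMSO for 23 h. Viability was read by CellTiter-Fluor fluorescence after 1 h.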
For orientation: qHTS replaces the single test concentration by a dilution series.

Assay [2] can be described thus: Nuclear factor erythroid 2-related factor 2/antioxidant responsive element (Nrf2/ARE) small molecule agonists: luciferase reporter gene qHTS assay in human keratinocytes (AID 1919969). Further: nearly all actives have a fitted effect of over 35% in size. Further: potency means the concentration at half of the fitted maximal effect. For orientation: A reporter such as luciferase makes a cellular process visible.
Assay [3] has as its target KiSS-1 receptor (Homo sapiens) (UniProt Q969F8). The assay can be described thus: Human kisspeptin (KISS1R) small molecule agonists, calcium flux assay in KISS1R-HEK293 cells (AID 1920064; active means well fitted curve in the direction sought with a large enough effect in the repeat runs; an effect the other way counts as inactive or inconclusive). Summed up: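 HEK293 cells stably expressing human KISS1R were plated 18 h at 37 °C, loaded with calcium dye for 1 h at 37 °C, then given compound by pin tool. Fluorescence (Ex/Em 480/540) was read kinetically for 3 min.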

A short description of assay [4]: G protein-coupled receptor (GPCR) small molecule agonists, calcium flux assay: HEK293 wild type cell line counter screen (AID 1920065). In short, it runs like this:
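Cells were plated and cultured 18 h at 37 C/5% CO2, then loaded with calcium dye for 1 h at 37 C. Compounds in DMSO were pin-transferred in agonist mode, and fluorescence (Ex/Em 480/540) was read kinetically for 3 min at 1 s intervals.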
(A change in cytosolic calcium serves as a functional read-out for many receptors and channels.)

The nature of assay [5]: p53 small molecule agonists, cell-based qHTS assay with human liver microsomes (AID 1963577). Summed up:
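p53RE-bla cells, 4,000/well, compound added after 5 h, with human liver microsomes 0.5 mg/mL and NADPH 0.5 mg/mL final; 16 h at 37 C, then LiveBLAzer 2 h RT, fluorescence.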

Assay [6] is described as follows: p53 small molecule agonists, cell-based qHTS assay with rat liver microsomes (AID 1963578). In short, it runs like this:
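p53RE-bla cells, 4,000/well, pre-incubated 5 h, then given compounds plus rat liver microsomes (0.5 mg/mL final) and NADPH (0.5 mg/mL final). Incubation 16 h at 37 C; beta-lactamase reporter read by LiveBLAzer fluorescence after 2 h at room temperature.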

Assay [7] in a line: p53 small molecule agonists, cell-based qHTS assay with human liver microsomes: qHTS cell viability counter screen (AID 1963579). Further: nearly all actives have a fitted effect of over 45% in size. Further: potency means the concentration at half of the fitted maximal effect. Summed up: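 p53RE-bla cells, 4,000/well, dosed 5 hours after plating, with human liver microsomes (0.5 mg/mL final) plus NADPH (0.5 mg/mL final), 16 hours at 37 C. Viability read as CellTiter-Glo luminescence after 30 min at room temperature.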
Assay [8] in a line: p53 small molecule agonists, cell-based qHTS assay with rat liver microsomes: qHTS cell viability counter screen (AID 1963580). Further: nearly all actives have a fitted effect of over 45% in size. Summed up: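 p53RE-bla HCT-116 cells were exposed 16 h at 37 C to compounds with rat liver microsomes (0.5 mg/mL) and NADPH (0.5 mg/mL). Viability was measured in the same wells as ATP content by CellTiter-Glo luminescence.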
The nature of assay [9]: p53 small molecule agonists, cell-based qHTS assay: qHTS cell viability counter screen (AID 1963581). Further: nearly all actives have a fitted effect of over 45% in size. Summed up:
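p53RE-bla HCT-116 cells were exposed to compounds for 16 h at 37 C; after the beta-lactamase FRET read in the same wells, CellTiter-Glo was added and luminescence (intracellular ATP) read after 30 min at room temperature.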

Assay [10] can be described thus: p53 small molecule agonists, cell-based qHTS assay (AID 1963582; active means well fitted activation curve with a large enough effect in the signal ratio in the repeat runs, not every such curve was filed as active; the % refers to the signal ratio). In short, it runs like this:
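p53RE-bla beta-lactamase reporter cells rested 5 h at 37 C/5% CO2, then received compounds in DMSO by pin transfer and were incubated 16 h at 37 C. LiveBLAzer B/G FRET substrate was loaded for 2 h at room temperature before fluorescence reading.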

In assay [11] the target is 5-hydroxytryptamine receptor 2A (Homo sapiens) (UniProt P28223). The assay can be described thus: 5-hydroxytryptamine receptor 2A (HTR2A) small molecule agonists, cell-based qHTS assay (AID 1963587). Further: nearly all actives have a fitted effect of over 30% in size. Further: potency means the concentration at half of the fitted maximal effect. Summed up:
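CHO cells stably expressing human HTR2A, plated 18 h, loaded with calcium dye 1 h at 37 C. Agonist mode: compounds added and intracellular calcium fluorescence recorded kinetically for 2 min at 1 sec intervals.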

Assay [12] deals with Muscarinic acetylcholine receptor M1 (Homo sapiens) (UniProt P11229). Nature of the assay: Cholinergic receptor muscarinic 1 (CHRM1) small molecule agonists, cell-based qHTS assay (AID 1963589). Further: nearly all actives have a fitted effect of over 35% in size. Further: potency means the concentration at half of the fitted maximal effect. In short, it runs like this: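 CHO cells stably expressing human CHRM1, seeded 18 h at 37 C/5% CO2, dye-loaded 1 h at 37 C, then given compound in agonist mode; intracellular calcium fluorescence read kinetically at 1 s intervals. Fifteen concentrations, three independent runs.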

In assay [13] the target is Beta-2 adrenergic receptor (Homo sapiens) (UniProt P07550). The assay can be described thus: Adrenergic beta2 receptor (ADRB2) small molecule antagonists, cell-based qHTS assay (AID 1963592). Further: series mostly up to about 92 µM; nearly all actives have a fitted effect of over 50% in size. In short, it runs like this: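 Cells (CHO, stable ADRB2 overexpression) incubated 18-20hr at 37C; compounds added from DMSO; agonist mix (1nM isoproterenol, 100uM IBMX, 25uM Ro-20-1724) added; 0.5hr RT; d2-cAMP and anti-cAMP-cryptate added; 1hr RT; 665/615 nm read.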

Assay [14] has the same target. Nature of the assay: Adrenergic beta2 receptor (ADRB2) small molecule agonists, cell-based qHTS assay (AID 1963593).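 Further: CHO cells stably overexpressing human ADRB2.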 Summed up:
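CHO cells stably over-expressing ADRB2 were plated overnight at 37C, then dosed with compounds plus a stimulation mix containing 100uM IBMX and 25uM Ro-20-1724 for 0.5hr at room temperature. cAMP was measured by HTRF competition, 1hr.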

The target in assay [15] is D(2) dopamine receptor (Homo sapiens) (UniProt P14416). The assay can be described thus: Dopamine D2 receptor (DRD2) small molecule antagonists, cell-based qHTS assay (AID 1963595; active means well fitted inhibition curve with a large enough effect in the signal ratio in the repeat runs, with a control signal flat; the % refers to the signal ratio; further: potency means the concentration at half of the fitted maximal effect). Summed up: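 Human DRD2 antagonist qHTS measuring cAMP by HTRF. The cells are exposed to compound for 10 min, then to NKH477 (200 nM) and quinpirole (12 nM) for 30 min at RT, with Ro20-1724 (0.1 mM) present throughout.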

Assay [16] addresses 5-hydroxytryptamine receptor 2A (Homo sapiens) (UniProt P28223). Nature of the assay: 5-hydroxytryptamine receptor 2A (HTR2A) small molecule antagonists, cell-based qHTS assay (AID 1963586). Further: nearly all actives have a fitted effect of over 45% in size. Further: potency means the concentration at half of the fitted maximal effect. Summed up: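 Antagonist-mode intracellular calcium assay: DOI (4 nM) added after 5 min compound pre-incubation at room temperature to dye-loaded HTR2A-CHO cells. Fluorescence followed for 3 min, sampled every second.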

Assay [17] is described as follows: cAMP Responsive Elements (CRE) small molecule antagonists, cell-based qHTS assay (AID 1963591; active means well fitted inhibition curve with a large enough effect in the signal ratio in the repeat runs, not every such curve was filed as active; the % refers to the signal ratio). Summed up:
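CRE-bla HEK293T cells were plated 18 h at 37 °C/5% CO2, pinned with compound in DMSO, then stimulated with NKH477 at 0.25 uM final for 3 h. LiveBLAzer B/G FRET substrate was added and plates incubated 2 h at room temperature.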

For assay [18], the target named is D(2) dopamine receptor (Homo sapiens) (UniProt P14416). Nature of the assay: Dopamine D2 receptor (DRD2) small molecule agonists, cell-based qHTS assay (AID 1963594). Further: nearly all actives have a fitted effect of over 35% in size. In short, it runs like this: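 HEK293 cells stably expressing human DRD2, pre-treated with PDE inhibitor Ro20-1724 (0.1 mM final) and compound 10 min at room temperature, then stimulated with NKH477 (200nM […]) for 30 min. cAMP read by HTRF (665/620 nm).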

Assay [19] addresses Muscarinic acetylcholine receptor M1 (Homo sapiens) (UniProt P11229). The assay can be described thus: Cholinergic receptor muscarinic 1 (CHRM1) small molecule antagonists, cell-based qHTS assay (AID 1963588). Further: nearly all actives have a fitted effect of over 40% in size. In short, it runs like this:
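CHRM1-CHO calcium-flux assay, antagonist mode. Cells were seeded 18 h, dye-loaded 1 h at 37 C and given compound for 5 min at RT, then acetylcholine was added at 50nM. FDSS fluorescence was read 3 min; 15 concentrations, three runs.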

Assay [20] is described as follows: cAMP Responsive Elements (CRE) small molecule agonists, cell-based qHTS assay (AID 1963590). Summed up: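 CRE-bla HEK 293T cells in DMEM with 10% dialyzed FBS, NEAA, pyruvate and 25 mM HEPES were plated 18 h at 37 C/5% CO2, then exposed to compounds in DMSO for 3 h before LiveBLAzer B/G FRET substrate addition.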

SMILES strings stand for the structures. Several values for one entry are separate records, joined by “and”; a condition that tells them apart may be missing. Equal values may be shown once. Records with an inconclusive call do not appear. Some compounds were tested as several samples or in several runs, with calls that do not always agree. Activity calls are given as the source filed them. Unless noted, the call rests on the fitted dose curve.

Chain of 5-hydroxytryptamine receptor 2A (Homo sapiens) (P28223 whole entry, looked up): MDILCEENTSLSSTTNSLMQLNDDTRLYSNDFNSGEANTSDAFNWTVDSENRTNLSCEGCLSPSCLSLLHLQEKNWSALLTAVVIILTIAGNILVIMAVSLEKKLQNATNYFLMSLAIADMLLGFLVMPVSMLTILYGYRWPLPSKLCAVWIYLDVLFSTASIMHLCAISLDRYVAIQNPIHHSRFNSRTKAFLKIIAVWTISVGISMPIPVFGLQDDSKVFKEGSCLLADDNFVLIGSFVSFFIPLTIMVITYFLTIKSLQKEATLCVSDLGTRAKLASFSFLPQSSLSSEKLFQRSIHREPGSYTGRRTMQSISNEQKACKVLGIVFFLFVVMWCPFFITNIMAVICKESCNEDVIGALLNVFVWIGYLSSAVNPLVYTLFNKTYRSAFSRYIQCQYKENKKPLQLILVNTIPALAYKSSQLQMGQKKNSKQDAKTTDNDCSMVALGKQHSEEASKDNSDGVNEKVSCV
Chain of Beta-2 adrenergic receptor (Homo sapiens) (P07550 whole entry, looked up): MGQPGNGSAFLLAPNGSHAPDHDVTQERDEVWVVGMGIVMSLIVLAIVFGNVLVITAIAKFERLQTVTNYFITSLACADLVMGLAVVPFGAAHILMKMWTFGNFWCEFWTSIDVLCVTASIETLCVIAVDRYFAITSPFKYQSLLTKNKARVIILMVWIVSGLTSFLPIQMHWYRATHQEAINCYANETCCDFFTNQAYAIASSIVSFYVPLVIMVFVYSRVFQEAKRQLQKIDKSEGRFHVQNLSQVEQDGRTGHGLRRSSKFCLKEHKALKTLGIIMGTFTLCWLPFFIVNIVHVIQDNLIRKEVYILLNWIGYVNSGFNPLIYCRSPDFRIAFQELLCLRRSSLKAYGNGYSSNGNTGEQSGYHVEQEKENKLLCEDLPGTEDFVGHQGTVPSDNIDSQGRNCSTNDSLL
Chain of D(2) dopamine receptor (Homo sapiens) (P14416 whole entry, looked up): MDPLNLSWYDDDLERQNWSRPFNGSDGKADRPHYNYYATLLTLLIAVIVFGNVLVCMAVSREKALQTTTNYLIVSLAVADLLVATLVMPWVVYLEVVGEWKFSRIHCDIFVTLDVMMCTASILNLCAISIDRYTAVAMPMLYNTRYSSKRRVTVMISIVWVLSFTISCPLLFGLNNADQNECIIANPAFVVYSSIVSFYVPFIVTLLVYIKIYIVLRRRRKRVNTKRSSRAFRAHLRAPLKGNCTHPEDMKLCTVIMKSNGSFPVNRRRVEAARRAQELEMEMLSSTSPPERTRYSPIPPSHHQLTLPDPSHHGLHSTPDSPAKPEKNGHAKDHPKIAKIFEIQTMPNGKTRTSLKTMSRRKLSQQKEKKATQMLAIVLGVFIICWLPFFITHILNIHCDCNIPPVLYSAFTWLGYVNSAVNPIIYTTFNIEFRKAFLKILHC
Chain of Muscarinic acetylcholine receptor M1 (Homo sapiens) (P11229 whole entry, looked up): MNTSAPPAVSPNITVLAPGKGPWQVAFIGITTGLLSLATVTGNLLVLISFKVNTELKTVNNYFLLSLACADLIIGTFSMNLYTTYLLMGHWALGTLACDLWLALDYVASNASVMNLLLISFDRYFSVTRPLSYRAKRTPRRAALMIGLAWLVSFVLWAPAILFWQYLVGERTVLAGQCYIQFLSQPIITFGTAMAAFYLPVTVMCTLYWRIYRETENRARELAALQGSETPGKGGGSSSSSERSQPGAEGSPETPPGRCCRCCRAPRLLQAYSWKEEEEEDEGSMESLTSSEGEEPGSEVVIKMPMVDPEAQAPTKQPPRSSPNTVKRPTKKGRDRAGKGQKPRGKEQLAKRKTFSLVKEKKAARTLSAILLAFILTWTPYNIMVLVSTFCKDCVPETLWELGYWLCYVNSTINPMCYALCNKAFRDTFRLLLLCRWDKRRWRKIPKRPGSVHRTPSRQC
Chain of KiSS-1 receptor (Homo sapiens) (Q969F8 whole entry, looked up): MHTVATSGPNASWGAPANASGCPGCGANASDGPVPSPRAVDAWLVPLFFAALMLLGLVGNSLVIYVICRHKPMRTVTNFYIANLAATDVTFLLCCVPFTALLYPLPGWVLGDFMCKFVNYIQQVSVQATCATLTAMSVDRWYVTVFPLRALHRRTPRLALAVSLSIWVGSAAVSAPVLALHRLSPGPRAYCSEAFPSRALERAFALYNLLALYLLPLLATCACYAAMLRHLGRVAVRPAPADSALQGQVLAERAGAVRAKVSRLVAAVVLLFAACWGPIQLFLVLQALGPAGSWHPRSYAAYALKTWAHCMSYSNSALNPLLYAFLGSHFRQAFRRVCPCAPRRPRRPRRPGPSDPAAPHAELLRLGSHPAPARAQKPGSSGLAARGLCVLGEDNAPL

Take `CCCCCCCCCCCCCC[N+](C)(C)C`: the Potency in [1] is 52.7 µM (active) and 38.5 µM (active) and 2.37 µM (active); in [11], 48.9 µM (active); in assay [12], 10.7 µM (active). The Potency entry in assay [2], in [3], in [4], in [5], in [6] and in assay [7] was “inactive” throughout. The Potency entry in assay [8], in assay [9], in assay [10], in [13], in [14] and in assay [15] was “inactive” in each case.
Consider `O=C(O)c1ccccc1Nc1cccc(C(F)(F)F)c1`, for which the Potency entry in [1], in [3], in [4], in [5], in assay [6] and in [8] was “inactive” throughout. Further, the Potency result in [9], in assay [16], in assay [11], in assay [12], in assay [17] and in assay [13] was “inactive” each time. The Potency entry in [14], in assay [18] and in assay [15] was “inactive” each time. Besides, the Potency in assay [2] was 13.7 µM (active) and inactive; in assay [7], 40.8 µM (active) and inactive.
In the case of `CCCCCCCCCCCCN`, the Potency result in [1] was “inactive and 30.6 µM (active)”; in assay [7], “inactive and 40.8 µM (active)”; in assay [16] it was 5.94 µM (active) and inactive; in [11], 24.5 µM (active) and inactive; in assay [12], “inactive and 24.5 µM (active)”; in assay [15] it was “inactive and 43.3 µM (active)”. Besides, the Potency result in assay [2], in [3], in [4], in assay [5], in assay [8] and in assay [10] was “inactive” each time. In addition, the Potency entry in assay [19], in [20], in assay [13], in assay [14] and in assay [18] was “inactive” each time.
As for `C1N2CN3CN1CN(C2)C3`, the Potency entry in assay [1], in [2], in assay [3], in assay [4], in assay [5] and in assay [6] was “inactive” throughout. The Potency entry in [7], in [8], in assay [9], in [16], in assay [11] and in [19] was “inactive” in each case. For the same molecule, the Potency entry in assay [12], in [20], in assay [17], in assay [13], in assay [14] and in assay [18] was “inactive” each time. Further, in assay [15], the Potency entry was “inactive”.
For `C[C@]12C=CC(=O)C=C1CC[C@@H]1[C@@H]2C(=O)C[C@@]2(C)[C@H]1CC[C@]2(O)C(=O)CO`, the Potency entry in assay [1], in assay [2], in [3], in [4], in [5] and in assay [6] was “inactive” each time. Moreover, the Potency entry in assay [7], in assay [8], in assay [9], in [10], in assay [20] and in [17] was “inactive” each time. The Potency result in [13], in [14], in assay [18] and in [15] was “inactive” each time.
Consider `O=S(=O)(O)c1ccc(O)cc1`, for which the Potency entry in assay [1], in [2], in assay [3], in assay [4], in [5] and in assay [6] was “inactive” each time. Besides, the Potency result in assay [7], in assay [8], in assay [9], in assay [10], in assay [16] and in assay [11] was “inactive” throughout. The Potency result in assay [19], in [12], in assay [20], in assay [17], in [18] and in assay [15] was “inactive” each time.
`NC(CO)(CO)CO`: the Potency result in assay [1], in assay [2], in assay [3], in assay [4], in assay [5] and in assay [6] was “inactive” throughout. For the same molecule, the Potency result in assay [7], in [8], in [9], in assay [10], in assay [20] and in assay [17] was “inactive” throughout. Further, the Potency result in [13], in assay [18] and in [15] was “inactive” each time.
On to `CC(C)(N)CO`, for which the Potency entry in [1], in [2], in [3], in assay [4], in assay [5] and in [6] was “inactive” each time. Besides, the Potency result in assay [7], in [8], in [9], in assay [10], in [16] and in assay [11] was “inactive” in each case. Also, the Potency result in assay [19], in [12], in [20], in assay [17], in [13] and in [18] was “inactive” each time. Further, the Potency result in assay [15] was “inactive”.
